Assay results taken from article PMC12136788.
Substitutions are numbered along the chain they refer to. In all, about 5,800 sequences were measured (“enrichment r”: median about 0.68, highest 2% from about 11 on). The list comes from a sample in which the highest values are over-represented; it also holds similar and randomly drawn sequences.

T1: UNK ZnF1-6 (called full-length) (human, UniProt Q9C0B0 30-357)
T1 sequence: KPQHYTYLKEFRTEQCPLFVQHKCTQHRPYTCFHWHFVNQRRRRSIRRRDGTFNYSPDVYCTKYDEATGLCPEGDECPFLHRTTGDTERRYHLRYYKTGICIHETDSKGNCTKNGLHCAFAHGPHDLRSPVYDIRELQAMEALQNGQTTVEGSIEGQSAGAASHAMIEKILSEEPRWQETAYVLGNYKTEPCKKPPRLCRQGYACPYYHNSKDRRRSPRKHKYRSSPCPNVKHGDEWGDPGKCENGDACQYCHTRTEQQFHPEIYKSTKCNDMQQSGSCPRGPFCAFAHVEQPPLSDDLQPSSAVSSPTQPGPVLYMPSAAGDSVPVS

B1: chr9:123379744:123379845:-|3pUTR|ENSG00000119522|msi1|total|mutant (ssRNA)
RNA: GGGAGUUCUACAGUCCGACGAUCGUGUUUCAGCACCGAUUCCAGUUUCGCACCCUGGGCAGACCCCCAGGCCCCAUCCGGGACCGGGCAGAGGAGGUGCUGGCGGCCCCAGGGAAGGAGGGUGUGUACCCCAAGGCCCCCUGGCAACAGAGGAUUGAGCAUCA
B2: chr3:98797553:98797658:-|3pUTR|ENSG00000057019|msi1|total|mutant (ssRNA)
RNA: GGGAGUUCUACAGUCCGACGAUCAUUUCAUUCAUUGAAGAAUCAAUACAUAUUUUGUUUCAAAAUGUUUGAAACAAAAGACACCGAUGGCCGACUUUUAUUAAAACAUAUAUGGAUGUGGAAAGCACAUAUAUUAAUGCAGUCCAACAGAGGAUUGAGCAUCA
B3: chr15:52550718:52550819:-|3pUTR|ENSG00000128989|msi1|FALSE|unique (ssRNA)
RNA: GGGAGUUCUACAGUCCGACGAUCUUUAUAUAAACUUUUUAAAUGUAGAAACUUUUUACUUCCACACUCAGUUUUGGAGACCCUAGAAUAAAAGGCUUCAAUACUCUGCAUUCCAUGCCCUCUGCCACCUGCUUUUUUUUCCCCCAACAGAGGAUUGAGCAUCA
B4: chrX:100674576:100674677:+|3pUTR|ENSG00000102359|msi1|FALSE|bound_elsewhere (ssRNA)
RNA: GGGAGUUCUACAGUCCGACGAUCUUGCAAUCCACACCAAAUCAAUCUUUGAAAACAUUCCUCCAUUCGGUUCAUACAUACAGUAGAAACCACUGUGGCUGCCCUUAAUCCAGUGUGCUUAUAGGAAAUCAGUUAGCAGCUGACCAACAGAGGAUUGAGCAUCA
B5: chr7:7607225:7607326:+|3pUTR|ENSG00000164654|msi1|total|mutant (ssRNA)
RNA: GGGAGUUCUACAGUCCGACGAUCUUUGAGUGAUUUUGAUAUGCUUCACAGAGACAAAUGCUGCCAAAAUAAACAUCGAAGUACCGACAUGAGUUCUGUUCAGCAGGUUGAAAAGUCUGAUUCCGAAAAACUUUCUAAGUUUUGCAACAGAGGAUUGAGCAUCA
B6: chr3:129431351:129431457:-|3pUTR|ENSG00000129071|unk|FALSE|unique (ssRNA)
RNA: GGGAGUUCUACAGUCCGACGAUCACUUCAAAAAAGCUUAAUUAAGUACAACCAACCACCUUUCCAGCCAUAGAGAUUUUAAUUAGCCCAACUAGAAGCCUAGUGUGUGUGCUUUCUUAAUGUGUGUGCCAAUGGUGGAUCUUUCAACAGAGGAUUGAGCAUCA
B7: chr14:44928120:44928223:-|3pUTR|ENSG00000179454|unk|FALSE|unique (ssRNA)
RNA: GGGAGUUCUACAGUCCGACGAUCUAGUACAGCAGGCCUCCCAGUGCUGAUGUAAAUAUUUGAGCAGUGUUUAGUACCAUUCUUAGUGCAUAUUAAUUUUUUUAUAUAUCCUUAUAAUUUUAGUUUUUUAAGAUCUUUGCUUUUCAACAGAGGAUUGAGCAUCA
B8: chr5:154817497:154817598:+|3pUTR|ENSG00000155506|msi1_unk|FALSE|overlapping (ssRNA)
RNA: GGGAGUUCUACAGUCCGACGAUCUUAUUGAGAGUAUCUGCUUUCCAGGCUGAAGUGAUUCAUUCAUUAUUCUAGUCCUGCUUUAGUCCUUUGUAAUUUGUGGUAAUUAUGCUUUUCUUUUUAAUACAAAAAAAUGUAUAAAAACAACAGAGGAUUGAGCAUCA
B9: chr14:44928120:44928223:-|3pUTR|ENSG00000179454|unk|total|mutant (ssRNA)
RNA: B7 RNA with U24C, A25C, U71C, A72C, U83C, A84C, U120C, A121C
B10: chr12:54238554:54238587:-|3pUTR|ENSG00000094916|msi1_unk|FALSE|overlapping (ssRNA)
RNA: GGGAGUUCUACAGUCCGACGAUCGGGAGCACCCAUUUUAAACCUGGAGAGAACCAUGAUGUUUUCUUCUUCAAAUAACAAUCUAGUUUUUUUUCCCCCAGUACUAAAAUUGUAUUGUCUUUCAGACAAUAUAAUUUUUAUUUACAACAGAGGAUUGAGCAUCA
B11: chr10:73916565:73916770:+|3pUTR|ENSG00000122861|msi1|total|mutant (ssRNA)
RNA: GGGAGUUCUACAGUCCGACGAUCCUGGUUGUCAUUUUUGCAGCCGAGUCAUCUCCAUCAGCUGUAAGAAGAGACUGGGAAGACCGGCUCUGCACAGAUGGAUUUGCCUGUGCCACCCACCAGGGCGAACGACAACCGCUUUACCAACAGAGGAUUGAGCAUCA
B12: chr10:72012227:72012328:+|3pUTR|ENSG00000122863|msi1|total|mutant (ssRNA)
RNA: GGGAGUUCUACAGUCCGACGAUCCAAUGGAAGGAGCUUCAGCAGGAGGUCCUUCCCAGAAGGUUGAUUCUUGGCCUGGGUGGCCGAGGAGAUAUCCUGACCCUAAAGUCUUCCAGCCCCGGGUCAUCCUCUCCUAUACCCGGGCAACAGAGGAUUGAGCAUCA
B13: chr1:18907414:18907603:-|3pUTR|ENSG00000169991|msi1|total|mutant (ssRNA)
RNA: GGGAGUUCUACAGUCCGACGAUCCCUUGAUUUCCCUGAUAACUUGAUGUUCUUCCCUCCCUCGCCAGCCAACAACCGAGGCUCCGAGAUCUGUAAUUUCUCUGUGAGAAAGUCUGAAGGGGCCAGGCCUGGUCUCUGCUCCCUCAACAGAGGAUUGAGCAUCA
B14: chr1:42176760:42176861:-|3pUTR|ENSG00000198815|msi1|total|mutant (ssRNA)
RNA: GGGAGUUCUACAGUCCGACGAUCGUCGCUCAGAUGUCCUUUGAAGUGGGAGGGAAUCAAUCCGGGGAUAAUUUCAAAUGGAACCGAGUAUUUUGAUAUUGUUCAUUCAGAGGGUGAUGUGUACAUAUCUAUAUUGUAUAUAUGCAACAGAGGAUUGAGCAUCA

target: T1, UNK ZnF1-6 (called full-length); test: nsRBNS (natural sequence RNA bind-n-seq); RBNS binding buffer (assumed for nsRBNS): 25 mM Tris pH 7.5, 150 mM KCl, 3 mM MgCl2, 0.01% Triton X-100, 500 ug/ml BSA, 20 U/ml SUPERase-In, 4 C; UNK is unkempt and MSI1 is Musashi-1; names of the RNAs are library labels; protein concentration not given here; high values mean tight binding

Row | Binder | binding signal [enrichment R]
1 | B1 | 0.59
2 | B2 | 0.53
3 | B3 | 3.77
4 | B4 | 0.532
5 | B5 | 0.348
6 | B6 | 5.99
7 | B7 | 213
8 | B8 | 1.93
9 | B9 | 7.31
10 | B10 | 9
11 | B11 | 0.561
12 | B12 | 0.492
13 | B13 | 0.733
14 | B14 | 1.09
